# Bioassay records (PubChem)
# A selection: hits, their analogues and other compounds. The true share with any hit is near 0.81%.
# COUP-TFII inh: inhibitors of human COUP-TFII (NR2F2) | HEK293T NGFI-A luciferase reporter, luminescence | 0.7% of 370,000 active | inhibition, % at 8.6 µM | P24468;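 active = inhibition above a per-plate cutoff, mean inhibition of test wells between control levels plus 3 SD, cut at about 38% in these data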;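 note: cells cotransfected with COUP-TFII expression vector driving the NGFI-A reporter; 0% = median of COUP-TF2 test wells and 100% = reporter-only cells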
# NCOA3 inh: human NCOA3 inhibition | Q9Y6Q9 | HEK293 GAL4-SRC3 luciferase reporter, luminescence | inhibition, % at 3.6 µM | 0.17% of 360,000 active;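 active = inhibition above a per-campaign cutoff, the mean of all compounds plus 3 SD, cut at about 60% in these data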;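 note: 0% = DMSO-treated cells and 100% = gossypol-treated cells at 36 µM; higher means less SRC3-driven luciferase light from the GAL4 reporter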
# NR5A2 inv ag: inverse agonists of human LRH-1 (NR5A2); O00482; HEK293T StAR-luciferase reporter, LRH-1 transfected, 24 h; inhibition, % at 3.6 µM; 0.13% of 360,000 active;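 active = inhibition above the mean inhibition of all tested compounds plus 3 SD, cut at about 73% in these data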;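 note: 0% = DMSO wells and 100% = reporter-only cells lacking LRH-1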
# SRC2 inh: inhibits human steroid receptor coactivator 2; Q15596; HEK293 GAL4-SRC2 luciferase reporter, luminescence; inhibition, % at 9 µM; 0.17% of 370,000 active;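 active = inhibition above the mean inhibition of all tested compounds plus 3 SD, set per campaign, cut at about 52% in these data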;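 note: 0% = DMSO treated cells and 100% = cells given Gossypol at 36 µM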
# NCOA1 inh: inhibitors of human steroid receptor coactivator 1 (SRC1); Q15788; HEK293 GAL4-SRC1 luciferase reporter, luminescence; inhibition, % at 3.6 µM; 0.12% of 360,000 active;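 active = inhibition above the campaign mean plus 3 SD, with each screening campaign given its own cutoff, cut at about 60% in these data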;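 note: 0% = DMSO treated cells and 100% = gossypol at 36 µM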
# VP16 Luc counter: VP16 inhibition counter-screen for COUP-TFII; 25% of 2,500 active; shares compounds with COUP-TFII inh; HEK293 Gal4-VP16 luciferase reporter, luminescence; inhibition, % at 8.5 µM; in the data active = inhibition above about 13%
# COUP-TFII conf: COUP-TFII (NR2F2) inhibition, confirmation assay | shares compounds with COUP-TFII inh | HEK293 NGFI-A luciferase reporter, luminescence | inhibition, % at 8.5 µM | 45% of 2,500 active | AID 687008;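 active = mean inhibition over three repeats above a set limit taken from the earlier primary screen, cut at about 38% in these data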;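 note: 100% = cells given the luciferase reporter alone without the COUP-TF2 vector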
# Active calls of the source: *; . = no result given.
SMILES,COUP-TFII inh,NCOA3 inh,NR5A2 inv ag,SRC2 inh,NCOA1 inh,VP16 Luc counter,COUP-TFII conf
O=C1CCCN2N=C(SCC(=O)Nc3cccc(Cl)c3)SC2=N1,23,3,-5,13,10,.,.
OCCC1CN(Cc2cnc(-c3ccc(Cl)cc3)nc2)CCN1C1CCCCC1 (centres undefined),37*,10,8,6,9,-26,0
Cc1c(CCC(=O)N2CCC(C(=O)O)(c3ccccc3)CC2)c(=O)oc2cc3oc4c(c3cc12)CCCC4,53*,-21,3,58*,1,37*,35
CC1CCCN(S(=O)(=O)c2cc(C(=O)NCc3ccco3)ccc2Cl)C1 (centres undefined),19,0,-1,-23,-9,.,.
CC(=O)C(C(C)=O)c1c(Cl)c(O)c(O)c2c(C(=O)c3ccccc3)coc12,68*,7,54,30,10,14*,60*
O=C(NCCc1ccc(F)cc1)c1ccc(Cl)c(S(=O)(=O)N2CCOCC2)c1,40*,15,3,21,11,-10,8
Cc1cc([N+](=O)[O-])nn1CC(=O)NC1CCCCC1,-13,1,6,3,7,.,.
c1ccc2c(c1)OCC(CNc1ncnc3sccc13)O2 (centres undefined),78*,33,42,30,20,-17,58*
O=C(CCCc1nc(-c2ccccc2Cl)no1)NC1CCCC1,73*,63*,26,90*,45,0,3
Nc1c(C(=O)Nc2ccc3c(c2)OCCO3)nnn1Cc1ccc(Cl)cc1,-26,-81,-162,-47,-92,.,.
O=C(Nc1cc(S(=O)(=O)N2CCCCC2)ccc1Cl)c1ccccc1NS(=O)(=O)c1ccc(F)cc1,47*,19,37,33,16,0,22
COc1cccc(/C=N/NC(=O)N/N=C/c2cccc(OC)c2O)c1O,12,32,6,-20,23,.,.
CN(C)c1ccc(C=C2C=C(c3ccccc3)OC2=O)cc1,-21,-14,-35,9,-18,.,.
Cc1ccc(C#N)c(SCc2nnc(-c3ccc(Cl)cc3)o2)n1,77*,75*,72,54*,69*,45*,89*
N/C(=N\OC(=O)c1cccc2ccccc12)c1ccccn1,-49,-55,-87,-44,-93,.,.
CCOC(=O)C1(Cc2ccccc2)CCN(Cc2cnc(N3CCOCC3)s2)CC1,30,6,-3,-11,-9,.,.
COCC1CCCCN1C(=O)c1cc(COc2ccc3ncccc3c2)on1 (centres undefined),44*,22,29,28,0,6,57*
c1cncc(CNc2ncnc3ccc(-c4ccoc4)cc23)c1,38*,57,21,25,58,7,17
O=C(COc1ccc(Cl)cc1Cl)Nc1ccccn1,89*,59,51,82*,63*,64*,82*
C=CCn1c(C)cc(C(=O)COC(=O)c2ccc(N)c([N+](=O)[O-])c2)c1C,-40,-70,-139,-39,-102,.,.
Cc1cccc(OCC(=O)Nc2ccncc2)c1C,39*,-10,46,11,3,-8,32
C=C(C)C(=O)Nc1cccnc1Oc1ccc(F)cc1,3,13,7,5,4,.,.
CSc1nsc(SCC(=O)Nc2ccc(OC(C)=O)cc2)n1,-8,-44,-44,-40,-57,.,.
COc1ccccc1NS(=O)(=O)c1ccc(C)c(C(=O)NC2CCN(Cc3ccccc3)CC2)c1,47*,23,-4,44,3,2,29
CCN1CCN(c2cc(C)c3cc(NC(=S)N4CC(C)CC(C)C4)ccc3n2)CC1 (centres undefined),-11,8,-1,-32,-3,.,.
SMILES,COUP-TFII inh,NCOA3 inh,NR5A2 inv ag,SRC2 inh,NCOA1 inh,VP16 Luc counter,COUP-TFII conf
COc1ccc(N(CC(=O)NC(C)c2ccccc2)S(=O)(=O)c2c(C)noc2C)cc1 (centres undefined),-4,10,-7,-11,-9,.,.
CN(C)c1ccc(C=c2c3ccccc3n3c2cc(-c2ccccc2)[n+]3C)cc1,82*,83*,91*,-29,65*,21*,94*
Cc1cc(NC(=O)COC(=O)c2cccc(O)c2)no1,-3,11,-17,-5,13,.,.
CC(=O)N1c2ccc(S(=O)(=O)N3CCCC(C(=O)Nc4ccc(C)cc4)C3)cc2CC1C (centres undefined),-3,-6,-6,5,2,.,.
COc1ccc(CC(=O)Nc2cccc(-c3nnc(-c4ccc(C)cc4)o3)c2)cc1OC,-1,0,8,-11,-7,.,.
CC(CCCC(C)(C)O)NC(=O)c1cc(COc2ccc3ncccc3c2)on1 (centres undefined),60*,24,34,23,18,10,48*
CCOc1cc(CNCc2ccncc2)cc(Br)c1OCc1ccccc1F,38*,10,30,13,0,11,34
Cc1sc2nc(CN(Cc3cccs3)C(=O)NC3CCCCC3)[nH]c(=O)c2c1C,19,-43,12,14,6,.,.
CC(=O)c1ccc(S(=O)(=O)N2CCN(CCOc3ccc(Br)cc3)CC2)cc1,63*,20,36,27,28,9,50*
CSc1ccc(C(O)c2ncc(-c3cccc(F)c3)[nH]2)cc1 (centres undefined),-10,-1,9,-34,-17,.,.
COc1ccc(-n2c(Cc3cccn3C)nnc2SCC(=O)Nc2nccs2)cc1,-3,9,14,7,-5,.,.
Cc1cc2oc(=O)cc(CN3CCCC3)c2cc1C,-10,1,-23,0,-32,.,.
O=C(CSc1nnc(CNC(=O)c2ccc(F)cc2)o1)NCc1ccc2c(c1)OCO2,-7,14,-2,-17,-68,.,.
COc1ccc(/C=C/c2c([N+](=O)[O-])c(=O)n(C)c(=O)n2C)cc1OC,-8,-24,-10,-5,-15,.,.
Cc1ccc(CO/N=C/C2=C(Cl)c3ccccc3CC2)cc1,-5,-3,-5,10,-41,.,.
COc1ccc(Cl)cc1C(=O)NNC(=O)CCNC(C)=O,-4,18,-8,-21,4,.,.
COc1ccc([N+](=O)[O-])cc1NC(=S)NC(NC(=O)C(c1ccccc1)c1ccccc1)C(Cl)(Cl)Cl (centres undefined),41*,6,4,13,7,0,13
COc1ccccc1N(/N=C1\Sc2ccccc2C1=O)C(C)=O,39*,26,27,-18,21,-21,33
Cc1ccc(NC(=O)C2CC(=O)N(Cc3ccccc3)C2)cc1S(=O)(=O)N1CCCCCC1 (centres undefined),31,20,20,-10,0,.,.
